aSyn 5UTR inh – 5' untranslated region of α-synuclein, MLPCN primary screen; alpha-synuclein 5'UTR reporter, inhibitor activity; inhibition, % (tested at 7.5 µM); actives 0.82% (n = 300,000); AID 1813; in the data active = inhibition above about 60%;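 also: H4 neuroglioblastoma cells stably carrying SNCA 5'UTR luciferase fusion; 0% = DMSO wells and 100% = positive control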
KLF5 inh – inhibitors of KLF5 expression; DLD-1 KLF5 promoter-luciferase reporter, luminescence; inhibition, % at 5 µM; actives 0.23% (n = 290,000); AID 1700;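 active = inhibition above a per-plate limit of that plate's mean compound inhibition plus 3 SD, cut at about 60% in these data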;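 also: 0% = DMSO wells and 100% = LY294002 at 200 µM; higher means less KLF5 promoter-driven luciferase light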
Ba/F3 V617F tox – reduce viability of Ba/F3 cells dependent on JAK2V617F; Ba/F3 EpoR-JAK2V617F viability, ATP luminescence; inhibition, % at 5.6 µM; actives 1.1% (n = 220,000); AID 1446;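 active = inhibition above the campaign mean plus 3 SD over all tested compounds, cut at about 24% in these data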;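 also: cytokine-independent growth of Ba/F3 cells driven by EpoR plus mutant JAK2; 0% = DMSO-treated cells and 100% = JAK inhibitor I control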
APP transl inh – APP translation inhibition; SH-SY5Y APP 5'UTR-luciferase reporter, luminescence; inhibition, % at 2 µM; actives 0.82% (n = 190,000); AID 1285;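 active = inhibition above a set limit, derived from the sample mean plus 3 SD, cut at about 45% in these data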
BaF3 tox – parental Ba/F3 viability inhibition as JAK2V617F counter-screen; CellTiter-Glo ATP luminescence; inhibition, % at 5.6 µM; actives 1.1% (n = 220,000); AID 1486;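 active = inhibition above a per-campaign cutoff, the mean inhibition of all tested compounds plus 3 SD, cut at about 27% in these data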;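 also: 0% = DMSO wells and 100% = JAK Inhibitor I control wells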
IEC-6 tox-1 – IEC-6 cytotoxicity, counter-screen for KLF5 inhibitors | luminescence viability | inhibition, % at 5 µM | actives 0.78% (n = 290,000); in the data active = inhibition above about 22%;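 also: 0% = plate median of test compound wells and 100% = cytotoxic reference compound wells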
KLF5 confirm – confirmation of KLF5 inhibitors; shares compounds with KLF5 inh; DLD-1 KLF5 promoter firefly luciferase reporter, luminescence; inhibition, % at 4 µM; actives 79% (n = 610);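 active = inhibition above a set limit taken from the earlier primary screen, cut at about 63% in these data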;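 also: 0% = DMSO wells and 100% = LY294002 at 200 µM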
IEC-6 tox-2 – kills rat IEC-6 cells in KLF5 counter-screen | shares compounds with KLF5 inh | IEC-6 rat intestinal cells, viability luminescence | inhibition, % at 4 µM | actives 56% (n = 610); in the data active = inhibition above about 23%;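 also: cells exposed to compounds for 48 hours before viability read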
Active calls of the source: *; . = no result given. Rows were chosen to be rich in hits. Some 2.2% of all compounds tested hit in one or more screens of this group.

SMILES	aSyn 5UTR inh	KLF5 inh	Ba/F3 V617F tox	APP transl inh	BaF3 tox	IEC-6 tox-1	KLF5 confirm	IEC-6 tox-2
c1ccc(-c2nc3cccnc3nc2-c2ccccc2)cc1	1.5	.	.	.	.	.	.	.
CC(=O)N(C)C1=C(N2CCOCC2)C(=O)c2ccccc2C1=O	76.2*	85.4*	101.0*	-3.3	101.3*	-1.7	84.3*	15.2
O=C(OCc1nc(-c2ccccc2)oc1COC(=O)c1ccco1)c1ccco1	-10.6	-37.6	1.7	-10.8	54.1*	3.5	.	.
N#Cc1ccccc1COC(=O)c1ccc(Br)o1	16.9	-14.2	.	.	.	-9.5	.	.
C/C=C/COC(=O)c1[nH]c2c(c1C)C(=O)CC(c1ccco1)C2 (centres undefined)	67.4*	83.3*	78.4*	94.7*	78.2*	83.2*	88.7*	57.4*
O=C(Nc1nc2cc3c(cc2s1)OCO3)C1=COCCO1	94.5*	77.8*	11.4	-75.2	14.6	21.1	49.2	12.1
CC1(C)C2CCC1(C)C(OC(=O)c1ccccc1C(=O)O)C2 (centres undefined)	8.6	-6.3	-3.7	.	1.1	-2.0	.	.
O=C1NC(=Nc2ccccc2)SC1Cc1cccc(Cl)c1Cl (centres undefined)	5.1	-20.8	0.5	5.6	5.9	0.4	.	.
COc1cc(/C=N/NC(=O)c2csc3c2CCCC3)cc(OC)c1O	-10.6	-15.2	0.2	-9.5	3.9	-2.6	.	.
CCn1ncc(Br)c1C(=O)Nc1cc(C)on1	-14.2	-21.1	.	.	.	4.7	.	.
Cc1ccc(OCCSc2ncnc3nc[nH]c23)cc1	-67.2	-106.9	0.6	-99.6	6.6	-0.2	.	.
O=C(CSc1nnc(CNC(=O)c2ccco2)o1)Nc1ccccc1F	-17.2	3.9	.	.	.	1.6	.	.
COC(=O)CCC(=O)N1CCCC(N2CCN(c3ccc(OC)cc3)CC2)C1 (centres undefined)	2.7	-23.5	.	.	.	-0.4	.	.
O=C(NCCc1ccccc1F)c1ccc2c(c1)OCCO2	108.2*	99.6*	.	.	.	1.5	107.5*	-0.4
CCCc1ccc(-c2ccc(/C=C/C(=O)O)cc2)nc1	114.5*	78.9*	-3.0	46.3*	-2.8	7.8	82.8*	-2.7
Clc1ccc(C2Nc3cccc4cccc(c34)N2)cc1Cl	10.5	19.1	.	.	.	-2.4	.	.
COc1cc(C2C(C#N)=C(C)NC3=C2C(=O)c2ccccc23)cc(OC)c1OC (centres undefined)	.	77.6*	88.5*	4.2	73.6*	93.7*	42.9	44.7*
CC(C1CC2CCC1C2)n1c(-c2ccco2)n[nH]c1=S (centres undefined)	10.2	-3.7	-2.2	53.8*	8.0	-2.8	.	.
Cc1cc(S(=O)(=O)N2CCCCC2)ccc1OCC(=O)N1CCOCC1	-5.0	-8.9	.	.	.	-6.6	.	.
COc1ccc(-c2nc(-c3ccccn3)no2)cc1	107.4*	109.9*	34.1*	45.9*	35.0*	27.6*	102.8*	44.6*
COc1ccc(S(=O)(=O)N2c3ccccc3OCC2C)cc1 (centres undefined)	39.2	84.0*	72.0*	95.6*	73.2*	78.6*	79.3*	59.5*
COc1ccc(OCCC(=O)NCCN2CCOCC2)cc1	-29.2	-12.0	1.5	-8.0	1.3	3.0	.	.
COc1ccccc1-c1nnc2sc(-c3cc4ccccc4o3)nn12	76.3*	-1.1	88.2*	5.5	79.7*	58.1*	.	.
COc1ccc2[nH]c(C(=O)NCc3ccccc3)c(C)c2c1	-10.4	-8.7	.	.	.	3.8	.	.
CC1CCN(c2ccc(-c3cccc(NC(=O)C(F)(F)F)c3)nn2)CC1	102.8*	83.7*	.	.	.	14.0	88.1*	22.8*
SMILES	aSyn 5UTR inh	KLF5 inh	Ba/F3 V617F tox	APP transl inh	BaF3 tox	IEC-6 tox-1	KLF5 confirm	IEC-6 tox-2
O=C(O)C(CO)(c1ccccc1)c1ccccc1	13.5	-27.5	.	.	.	-1.3	.	.
C=CCn1c(SCc2cc(C(C)=O)ccc2OCC)nc2ccccc2c1=O	104.0*	64.7*	83.7*	93.3*	78.9*	34.4*	79.0*	64.0*
COc1ccc(-n2ncc3c(N(C)C4CCCCC4)ncnc32)cc1	94.0*	73.6*	.	.	.	5.0	64.3*	1.2
COc1cccc(/C=N/Nc2cc(N3CCOCC3)ncn2)c1O	72.2*	39.5	.	.	.	-6.4	.	.
O=[N+]([O-])c1cc(CN2CCN(c3ccccc3)CC2)c(O)c2ncccc12	82.0*	76.3*	73.6*	80.1*	75.5*	51.8*	89.2*	76.6*
NS(=O)(=O)c1ccc(CCNc2ccccc2[N+](=O)[O-])cc1	-11.6	-47.2	.	.	.	4.3	.	.

Screens from PubChem BioAssay.
